LGR2 antag – blocks bursicon-induced cAMP signaling via Drosophila LGR2; inhibition, % at 9.99 µM; HEK293 LGR2, CRE-luciferase, bursicon-stimulated, 4 h; actives 0.35% (n = 380,000); AID 720647;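 active = drop in luminescence signal, shown as inhibition above about 50% in the replicate tests, limit read from the data, passing the limit was not always enough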;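 also: agonist challenge used bursicon conditioned medium at about half maximal strength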
TWEAK Fn14 block – inhibitors of TWEAK-Fn14 interaction signaling | TWEAK-stimulated Fn14 reporter cells, luciferase luminescence, 8 h | inhibition, % at 10 µM | actives 2% (n = 360,000) | AID 1159606; in the data active = inhibition above about 50%
EWS-Fli block – EWS/Fli transcriptional activity inhibition | actives 0.67% (n = 350,000) | inhibition, % at 12.6 µM | A673 NR0B1-luciferase reporter, viability-normalised;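 active = mean inhibition of at least 50% after viability correction, with every replicate also passing that limit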;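 also: firefly luciferase signal divided by Alamar Blue viability fluorescence both relative to DMSO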
TROY NFkB inh – blocks TROY-dependent signaling in reporter cells; Q293 LMP1-TROYcd NF-kB luciferase reporter, 4 h; AID 1347056; actives 0.98% (n = 360,000); inhibition, % at 10 µM;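 active = compounds whose plate-normalised and pattern-corrected inhibition of the luciferase reporter signal at the single screening dose is 50% or more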
LMP1 NFkB inh – inhibitors of Epstein-Barr LMP1-induced NF-kappaB reporter; inhibition, % at 12.5 µM; LMP1-induced NF-kappaB luciferase reporter cells, luminescence; actives 0.69% (n = 350,000); AID 504558; in the data active = inhibition above about 41%;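 also: 0% = neutral control wells and 100% = reference inhibitor control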
An asterisk follows results filed as active. Sampled rows, rich in hits. Any-hit rate of the full collection: about 2.6%.

`FC(F)(F)c1nc(-c2ccncc2)ncc1-c1nnnn1-c1ccccc1` gave TWEAK Fn14 block 5, TROY NFkB inh -7 and LMP1 NFkB inh -3.
Cc1cc(C)c[n+](CC(=O)c2ccccc2)c1 was read as LGR2 antag 18, TWEAK Fn14 block 7, EWS-Fli block 7, TROY NFkB inh 8 and LMP1 NFkB inh 5.
`CCOC(=O)c1sc(NC(=O)CSc2n[nH]c(-c3ccccc3)n2)c(C#N)c1C` gave TWEAK Fn14 block -8, TROY NFkB inh 65* and LMP1 NFkB inh -3.
`Cc1ccc(-c2csc3nc[nH]c(=S)c23)cc1` gave LGR2 antag 17, TWEAK Fn14 block 26, TROY NFkB inh 12 and LMP1 NFkB inh 16.
Screening COc1cccc(-c2nnc3sc(-c4ccccn4)nn23)c1 returned TWEAK Fn14 block -3, TROY NFkB inh -10 and LMP1 NFkB inh -1.
Screening Cc1cc(C(C)(C)C)oc1C(=O)NCCCNC(=O)c1oc(C(C)(C)C)cc1C returned TWEAK Fn14 block 74* and LMP1 NFkB inh -2.
Cc1ccc2oc(C(=O)N3CCN(c4cccc(C)n4)CC3)c(C)c2c1 was read as LGR2 antag -14, TWEAK Fn14 block 69*, EWS-Fli block -38, TROY NFkB inh -33 and LMP1 NFkB inh -15.
Screening C[C@@H]1CN([C@@H](C)CO)C(=O)c2cc(NC(=O)Cc3cn(C)c4ccccc34)ccc2O[C@@H]1CN(C)S(C)(=O)=O returned LGR2 antag 1 and EWS-Fli block -18.
`CN(C)c1ccc(/C=C/C(=O)c2ccccc2O)cc1` gave LGR2 antag -2, TWEAK Fn14 block 58*, EWS-Fli block -13, TROY NFkB inh 50* and LMP1 NFkB inh -28.
CCOc1ccc(-c2c(C(=O)N/N=C/c3c[nH]c4ccccc34)nnn2-c2nonc2N)cc1 was read as LGR2 antag 19, TWEAK Fn14 block 58*, TROY NFkB inh 6 and LMP1 NFkB inh -13.
For COc1ccc2c3c([nH]c2c1)[C@@H](CO)N(C(=O)Nc1c(C)noc1C)CC31CN(CC2CCOCC2)C1 the results were LGR2 antag -16 and EWS-Fli block -1.
Screening C/C(=N\OC(=O)c1ccc(Br)cc1)c1ccccn1 returned LGR2 antag 12, TWEAK Fn14 block 26, EWS-Fli block 0, TROY NFkB inh -39 and LMP1 NFkB inh -3.
For COc1ccc(CN2CC3(CCN(C(=O)Cc4ccccc4)CC3)c3c([nH]c4cc(OC)ccc34)[C@H]2CO)cc1 the results were LGR2 antag 13 and EWS-Fli block 24.
`Cc1ccc(-c2ccc3c(c2)O[C@H](CN(C)C(=O)CC2CC2)[C@@H](C)CN([C@@H](C)CO)S3(=O)=O)cc1` gave LGR2 antag 15 and EWS-Fli block -1.
`CCOC(=O)c1cc2c(c(-c3cccc(-c4cccc(OC)c4)c3)n1)[C@@H](CCO)N(S(=O)C(C)(C)C)C2` (stereo partly drawn) gave LGR2 antag -10 and EWS-Fli block -1.
C[C@@H]1CCCCO[C@@H](CN(C)C(=O)NC2CCCCC2)[C@@H](C)CN([C@@H](C)CO)C(=O)c2cc(N(C)C)ccc2O1 was read as LGR2 antag -17 and EWS-Fli block 2.
For COc1ccc(S(=O)(=O)N(C)C[C@H]2Oc3ccc(NS(=O)(=O)c4ccc(C)cc4)cc3CC(=O)N([C@H](C)CO)C[C@H]2C)cc1 the results were LGR2 antag 21 and EWS-Fli block 11.
For C[C@@H]1CN([C@H](C)CO)C(=O)c2cc(C#CC3CC3)cnc2O[C@@H]1CN(C)C(=O)Nc1ccccc1 the results were LGR2 antag -1 and EWS-Fli block -3.
For COc1cccc(-c2cnc(C(O)c3cccc(OC)c3)[nH]2)c1 (stereo not drawn) the results were LGR2 antag -10, TWEAK Fn14 block -20, EWS-Fli block -31 and TROY NFkB inh -9.
For O=C(Nc1ccc2c(c1)[C@@H]1C[C@@H](CC(=O)N3CCc4ccccc4C3)O[C@H](CO)[C@@H]1O2)Nc1ccccc1F the results were LGR2 antag 3 and EWS-Fli block -8.
Screening O=C(Nc1cccc2c1CCCC2)c1cc([N+](=O)[O-])ccc1Cl returned TWEAK Fn14 block 51*, TROY NFkB inh -12 and LMP1 NFkB inh 54*.
Screening COc1ccc(S(=O)(=O)Nc2ccc3c(c2)C(=O)N([C@H](C)CO)C[C@@H](C)[C@H](CN(C)CC2CC2)OCCCC[C@@H](C)O3)cc1 returned LGR2 antag -24.
For CCCC#Cc1cnc2c(c1)C(=O)N([C@@H](C)CO)C[C@@H](C)[C@H](CN(C)C(=O)Cc1ccncc1)O2 the results were LGR2 antag 6 and EWS-Fli block 6.
`Cc1ccc(SCc2[nH]nc3c2C(c2ccc(C)o2)C(C#N)=C(N)O3)cc1` (stereo not drawn) gave LGR2 antag 4, TWEAK Fn14 block 17, EWS-Fli block 7, TROY NFkB inh 5 and LMP1 NFkB inh 66*.
`N#CC1c2ccccc2-c2ccccc2N1C(=O)c1ccccc1` (stereo not drawn) gave LGR2 antag 1, TWEAK Fn14 block 22, EWS-Fli block 55*, TROY NFkB inh 11 and LMP1 NFkB inh 12.
N/C(=N\OC(=O)c1ccccc1)c1ccccn1 was read as LGR2 antag 95*, TWEAK Fn14 block 96*, EWS-Fli block 20, TROY NFkB inh 75* and LMP1 NFkB inh 45*.
For CC(C)C(=O)Nc1nnc(CSCc2ccccc2F)s1 the results were TWEAK Fn14 block -17, TROY NFkB inh -15 and LMP1 NFkB inh -4.
`Cc1cccnc1Nc1nc(-c2ccccn2)cs1` gave TWEAK Fn14 block 101*, TROY NFkB inh -29 and LMP1 NFkB inh 51*.
`C[C@@H]1CN([C@H](C)CO)C(=O)c2cc(NS(=O)(=O)c3ccc(Cl)cc3)ccc2O[C@@H](C)CCCCO[C@@H]1CN(C)Cc1ccc2c(c1)OCO2` gave LGR2 antag 22 and EWS-Fli block -1.
Screening COc1ccc(C(=O)Nc2ccc(N3CCN(C(=O)c4ccccc4C)CC3)cc2)cc1 returned LGR2 antag 38, TWEAK Fn14 block 3, EWS-Fli block 14, TROY NFkB inh 24 and LMP1 NFkB inh 51*.
For COc1ccccc1NC(=O)CSc1nc2n[nH]c(C)c2c(=N)n1-c1ccccc1Cl the results were TWEAK Fn14 block 62*, TROY NFkB inh 25 and LMP1 NFkB inh 20.
`O=C(N/N=C/c1cc([N+](=O)[O-])ccc1O)NC12CC3CC(CC(C3)C1)C2` gave TWEAK Fn14 block 93*, EWS-Fli block 20, TROY NFkB inh 85* and LMP1 NFkB inh 27.
O=C(O)CC1S/C(=N\N=C2CCCCCC2)N(c2ccccc2)C1=O (stereo not drawn) was read as LGR2 antag -21, TWEAK Fn14 block -11, EWS-Fli block 7, TROY NFkB inh -12 and LMP1 NFkB inh -4.
Screening O=C(c1cc(-c2ccc3c(c2)OCO3)on1)N1CCOCC1 returned TWEAK Fn14 block 77*, TROY NFkB inh 36 and LMP1 NFkB inh 62*.

Screening results from PubChem.
